A selection: hits, their analogues and other compounds. The true share with any hit is near 1.6%.
eIF4E 4G PPI = eIF4E–eIF4G protein interaction inhibitors, primary screen, biochemical, uHTS, TR-FRET, eIF4GI fragment; Eukaryotic translation initiation factor 4E (Mus musculus) + Eukaryotic translation …; TR-FRET eIF4E-eIF4GI(517-606) binding, 2 h; inhibition, % at 21.7 µM; 0.37% of 220,000 active;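 active = inhibition above about 30%, limit read from the data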
Target sequence (P63073 whole entry, looked up, the tested form may be a part): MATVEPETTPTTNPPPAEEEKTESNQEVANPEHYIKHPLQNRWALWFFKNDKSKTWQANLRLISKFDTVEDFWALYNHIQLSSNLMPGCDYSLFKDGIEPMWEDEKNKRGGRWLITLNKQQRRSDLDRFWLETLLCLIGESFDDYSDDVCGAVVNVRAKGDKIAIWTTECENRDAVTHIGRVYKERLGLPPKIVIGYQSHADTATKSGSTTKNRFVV
Target sequence (Q04637 whole entry, looked up, the tested form may be a part): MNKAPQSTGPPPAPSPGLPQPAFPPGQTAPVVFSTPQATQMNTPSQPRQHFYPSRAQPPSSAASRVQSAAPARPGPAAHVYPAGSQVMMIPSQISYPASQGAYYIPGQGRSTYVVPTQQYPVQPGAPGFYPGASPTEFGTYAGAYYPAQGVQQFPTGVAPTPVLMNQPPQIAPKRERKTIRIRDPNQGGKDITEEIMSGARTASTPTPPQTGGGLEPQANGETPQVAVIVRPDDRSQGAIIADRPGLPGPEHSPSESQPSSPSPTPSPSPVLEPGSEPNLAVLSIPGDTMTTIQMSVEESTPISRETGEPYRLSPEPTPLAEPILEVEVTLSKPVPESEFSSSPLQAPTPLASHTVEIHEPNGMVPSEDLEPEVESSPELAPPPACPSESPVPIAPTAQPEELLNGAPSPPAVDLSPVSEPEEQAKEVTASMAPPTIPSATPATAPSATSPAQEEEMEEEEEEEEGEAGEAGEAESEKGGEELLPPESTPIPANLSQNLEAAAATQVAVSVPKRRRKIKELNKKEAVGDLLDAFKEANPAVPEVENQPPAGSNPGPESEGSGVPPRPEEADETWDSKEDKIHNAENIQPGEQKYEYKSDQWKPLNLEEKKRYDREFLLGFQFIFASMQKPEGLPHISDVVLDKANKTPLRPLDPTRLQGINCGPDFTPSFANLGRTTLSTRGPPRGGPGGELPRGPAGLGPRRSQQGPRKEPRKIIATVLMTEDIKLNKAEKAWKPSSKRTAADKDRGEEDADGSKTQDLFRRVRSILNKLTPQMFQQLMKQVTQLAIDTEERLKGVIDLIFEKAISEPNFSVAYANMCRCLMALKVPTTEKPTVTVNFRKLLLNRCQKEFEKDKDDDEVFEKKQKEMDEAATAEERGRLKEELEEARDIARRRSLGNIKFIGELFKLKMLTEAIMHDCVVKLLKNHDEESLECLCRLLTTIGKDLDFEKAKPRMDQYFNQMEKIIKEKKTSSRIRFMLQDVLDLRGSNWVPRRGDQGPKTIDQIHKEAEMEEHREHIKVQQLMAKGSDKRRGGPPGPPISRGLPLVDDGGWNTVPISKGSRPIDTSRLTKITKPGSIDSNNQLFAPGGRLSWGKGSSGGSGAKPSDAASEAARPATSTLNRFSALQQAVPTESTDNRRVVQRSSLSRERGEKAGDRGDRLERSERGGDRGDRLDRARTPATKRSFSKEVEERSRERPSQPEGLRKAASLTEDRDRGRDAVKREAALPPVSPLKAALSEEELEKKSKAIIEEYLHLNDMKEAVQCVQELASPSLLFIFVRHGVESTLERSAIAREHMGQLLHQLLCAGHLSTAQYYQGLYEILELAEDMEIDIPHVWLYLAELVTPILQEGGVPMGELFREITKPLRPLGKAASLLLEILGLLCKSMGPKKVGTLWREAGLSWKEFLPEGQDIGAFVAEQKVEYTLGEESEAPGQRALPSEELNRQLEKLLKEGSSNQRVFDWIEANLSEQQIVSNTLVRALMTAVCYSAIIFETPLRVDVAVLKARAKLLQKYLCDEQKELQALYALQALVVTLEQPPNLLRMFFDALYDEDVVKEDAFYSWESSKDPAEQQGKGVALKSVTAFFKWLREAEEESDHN
MLLE-PAM2 inh = inhibitors of PABP1 MLLE–PAM2 peptide binding, primary screen, biochemical, fluorescence polarization, FITC-PAM2, GST-MLLE; inhibition, % at 20 µM; 0.36% of 360,000 active; AID 588489, 2011; in the data active = inhibition above about 35%, passing the limit was not always enough
PERK inhibitor = block of dimerizer-induced PERK translation repression, primary screen, PERK inhibitor project, CHO PERK-DD cells, SEAP luminescence, HTS | Eukaryotic translation initiation factor 2-alpha kinase 3 (Homo sapiens), Q9NZJ5 | CHO PERK-DD fusion, SEAP luminescence translation reporter | inhibition, % at 5.6 µM | 0.17% of 220,000 active | AID 1416, 2008;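 active = inhibition above the mean inhibition of all tested compounds plus 3 SD, set separately per screening campaign, cut at about 2.9% in these data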;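 also: PERK kinase domain activated by AP20187 dimerizer at 100 nM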
PABP polyA inh = PABP poly(A) RNA binding inhibitors, primary screen, biochemical, fluorescence polarization, uHTS; inhibition, % at 35 µM; 1% of 290,000 active; AID 2014, 2009;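 also: calls also rest on retests at 20 µM and on dose response follow-up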
eIF4H inh = human eIF4H binding inhibitors, primary screen, translation initiation inhibitor project, biochemical, uHTS, fluorescence polarization; eIF4H fluorescence polarization binding assay; 0.94% of 290,000 active; inhibition, % at 35 µM;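 also: calls also rest on retests at 20 µM and on dose response follow-up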
Of the large screens only hits and unclear results are named; the others gave an inactive call. Unless noted, no rule for the calls is given here.

Nn1c(SCC(=O)Nc2ccc3c(c2)OCO3)nnc1-c1ccccc1	none
CCN(CC)S(=O)(=O)c1ccc(C(=O)NCC(c2cccs2)N2CCOCC2)cc1 (stereo not drawn)	none
CC1CN(C(=O)c2cccc(S(=O)(=O)Nc3ccc(Cl)cc3)c2)CC(C)O1 (stereo not drawn)	PABP polyA inh 66, eIF4H inh active
O=C1NC(c2ccccc2Br)=N/C1=C\c1ccco1	PABP polyA inh 47, eIF4H inh 57
Cc1ccc(NC(=O)CN2C(=O)S/C(=C\c3cccn3-c3cccc(C(=O)O)c3)C2=O)cc1C	PABP polyA inh 32
NC(=O)c1ccsc1NC(=O)CSc1nc2ccccc2c(=O)n1CCCO	MLLE-PAM2 inh 50.7
Cc1ccc(/C=C2\SC(=S)N(CC3CCCO3)C2=O)o1 (stereo not drawn)	none
CCN(CC)C(=O)C1=C(C)N(Cc2ccc(F)cc2)C(=O)C(CC(=O)NCCc2ccccn2)C1 (stereo not drawn)	none (no result: eIF4E 4G PPI, PERK inhibitor, PABP polyA inh, eIF4H inh)
CCCNC(=O)c1n[nH]c(=O)c2ccccc12	none
Cc1c(C)n(C(=O)CSc2nc3ccccc3[nH]2)c2ccccc12	PABP polyA inh 51.8, eIF4H inh 67.7
CCCCc1cc(=O)oc2cc(C)c(CN3CCCC3)c(O)c12	PABP polyA inh 62, eIF4H inh 60
CCOC(=O)c1c(NC(=S)Nc2ccc(Cl)cc2)sc(C)c1C	none
COc1ccccc1N1C(=O)CSC1=S	none (no result: eIF4E 4G PPI, PERK inhibitor)
CCOC(=O)CN1C(=O)S/C(=C\c2ccc(-c3cccc(C(=O)O)c3C)o2)C1=O	none (no result: eIF4E 4G PPI, PERK inhibitor, PABP polyA inh, eIF4H inh)
Cn1c(=O)[nH]c2cc(Cl)cnc21	MLLE-PAM2 inh 47.1, PABP polyA inh inconclusive, eIF4H inh inconclusive
COc1cccc(CC(=O)Nc2cc(S(=O)(=O)N3CCOCC3)ccc2N2CCOCC2)c1	none
Cc1cc(C)n2nc(SCc3ncc(-c4ccccc4)o3)nc2n1	none (no result: PERK inhibitor)
Cn1c(=O)n(C)c2cc([N+](=O)[O-])c(N3CCN(C(=O)c4cccc(Cl)c4)CC3)cc21	PABP polyA inh 50.3, eIF4H inh active
O=C(O)c1cc(-c2ccco2)nc2cc3ccccc3cc12	PABP polyA inh 77, eIF4H inh 100
COc1ccc2c(c1)c(=O)oc1c(C)c(OC(C)C(=O)N[C@@H](Cc3c[nH]c4ccc(O)cc34)C(=O)O)ccc12 (stereo partly drawn)	PABP polyA inh 53, eIF4H inh 82 (no result: eIF4E 4G PPI, PERK inhibitor)
CCCc1n(CC(O)COCC2CC=CCC2)c2ccccc2[n+]1C (stereo not drawn)	PABP polyA inh 68
COc1ccc(OC)c(C=Nc2ccccc2-c2nc3ccccc3[nH]2)c1	none
CCC(=NN=C(CC)c1ccccc1O)c1ccccc1O	none (no result: eIF4E 4G PPI, PERK inhibitor, PABP polyA inh, eIF4H inh)
CCOc1ccc(S(=O)(=O)N2CCCCC2)cc1NC(=O)Cc1ccccc1	none (no result: eIF4E 4G PPI, PERK inhibitor, PABP polyA inh, eIF4H inh)
Cc1cc2cc(CNC(=O)c3cccs3)ccc2n1C	MLLE-PAM2 inh 45
COc1ccc2c3c(ccc2c1)C(=O)/C(=C/O)CC3	MLLE-PAM2 inh 43 (no result: eIF4E 4G PPI, PERK inhibitor, PABP polyA inh, eIF4H inh)
COc1cc(C(=S)N2CCOCC2)cc(OC)c1OS(=O)(=O)c1ccc(C)cc1	MLLE-PAM2 inh 42 (no result: eIF4E 4G PPI, PERK inhibitor)
Cc1ccc2[nH]c3c(c2c1)CN(C(=O)CN1CCSCC1)CC3	PABP polyA inh 94, eIF4H inh 53 (no result: MLLE-PAM2 inh)
CC(=O)Nc1ccc(OCCCNC(=O)c2c(-c3ccccc3)noc2C)cc1	eIF4E 4G PPI 35
CCOc1ccc(C(=O)N/N=C/c2ccc(-c3ccc(S(=O)(=O)Nc4ncccn4)cc3)o2)cc1	PABP polyA inh 31.5, eIF4H inh 68.7
Cc1ccnc(N2C(=O)c3cccc4c([N+](=O)[O-])ccc(c34)C2=O)c1	MLLE-PAM2 inh 63, PABP polyA inh 14, eIF4H inh 77
CCCc1cc(=O)[nH]c(SCC(=O)Nc2nonc2N)n1	MLLE-PAM2 inh 41
CCc1nnc(NS(=O)(=O)c2ccc(NC(=S)NC(=O)c3cccnc3)cc2)s1	none
Nc1cc(N)nc(SCC(=O)Nc2ccccc2)n1	none
CC#C[C@@H](CC)c1ccc2ccn(C)c2c1	none (no result: eIF4E 4G PPI, PERK inhibitor, PABP polyA inh, eIF4H inh)
CCOC(=O)CSC1=C(C#N)C(c2ccccc2F)C(C(C)=O)=C(C)N1 (stereo not drawn)	PABP polyA inh inconclusive, eIF4H inh 50.4
O=C1/C(=C\c2ccco2)SC(=S)N1c1ccccc1	none
O=C(Cc1cccs1)NCc1ccccc1	none
CCCC(=O)N1CCC1(C)C(=O)Nc1cc(-c2ccccc2)nn1C (stereo not drawn)	none (no result: eIF4E 4G PPI, PERK inhibitor, PABP polyA inh, eIF4H inh)
COc1ccc(OC)c2sc(NC(=O)CCS(=O)(=O)c3ccccc3)nc12	none (no result: eIF4E 4G PPI, PABP polyA inh, eIF4H inh)
COc1ccc(N(CC(=O)NCc2ccccc2)C(=O)CCC(=O)Nc2cc(C)ccn2)c(OC)c1	eIF4E 4G PPI 88.2
COc1ccc(CCNC(=O)CCNC(=O)c2ccco2)cc1OC	none (no result: eIF4E 4G PPI, PERK inhibitor)
C/C(=C(\C#N)C(=O)NCCN1CCOCC1)N(C)C	none
CC(C)NC(=O)C1CCN(Cc2cccc(OCc3ccccc3)c2)CC1	none (no result: eIF4E 4G PPI, PERK inhibitor, PABP polyA inh, eIF4H inh)
CNC(=O)CC(C(=O)O)c1ccc(OCC(C)C)cc1 (stereo not drawn)	none
c1ccc(COC2CCCN(Cc3nc(-c4cccs4)no3)C2)nc1 (stereo not drawn)	MLLE-PAM2 inh 40.4
COc1ccc(S(=O)(=O)NCC2CCC(C(=O)NCCC(C)C)CC2)cc1 (stereo not drawn)	none
COCCn1cnnc1SCC(=O)Nc1ccccc1C(=O)Nc1ccc2c(c1)OCO2	eIF4H inh 5.6
COc1ccc(Nc2nc(CC(C)=O)ns2)cc1	none
COc1ccc(NCc2nnc(SCC(=O)c3ccc(OC)cc3)n2C)cc1	none
CC1=NN(c2ccc(C)c(C)c2)C(=O)/C1=C\C=C\c1ccc([N+](=O)[O-])o1	eIF4H inh 92.1
COc1ccc(CN2CCN(C(=O)CC(C)C)CC2)c(OC)c1OC	eIF4E 4G PPI 77
CCOC(=O)c1ccc(N=c2sc(C(=O)OC)cc(=O)n2C2CC2)cc1	PERK inhibitor 3.1 (no result: PABP polyA inh, eIF4H inh)
COCCn1c(C)cc(C(=O)CSc2nnc(-c3cccnc3)n2-c2ccccc2F)c1C	PABP polyA inh 124
Fc1ccc(C[n+]2csc3ccccc32)cc1	MLLE-PAM2 inh 41.5
CCC12CCCN3CCc4c(n(c5ccccc45)C(O)(C(=O)OC)C1)C32 (stereo not drawn)	PABP polyA inh 56.4, eIF4H inh 95.8
CC(=O)Nc1cccc(C(=O)/C=C/c2ccco2)c1	none
CCN1CCC(=NNC(=O)c2ccco2)CC1	none

Screens from PubChem BioAssay.
